# Source: PubChem (SRMLSC)
# Rows were chosen to be rich in hits. Some 6.5% of all compounds tested hit in one or more screens of this group.
# MK inhibit: blocks S. pneumoniae mevalonate kinase; inhibition, % at 10 µM; 65,000 compounds, 0.48% hits; purified MK, PK/LDH-coupled NADH absorbance 340 nm;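 active means ranked among the strongest by inhibition in the single 10 µM screen, a fixed top-ranked set picked for dose follow-up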
# Abs 340nm: compound absorbs light at 340 nm | compound absorbance at 340 nm, fold over control | fold change at 10 µM | 65,000 tested, under 10 active | AID 708;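 active means at 10 µM dose, initial 340 nm absorbance at least 2 fold that of control wells; inactive means change under 2 fold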;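 further: initial absorbance extrapolated from kinetic A340 decline of NADH oxidation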
# NADH coupling: inhibitors of enzymes used to reach an NAD/NADH endpoint; coupled PK/LDH NADH assays, four targets; IC50, µM (top dose mostly 10 µM), inactives show top-dose inhibition; 65,000 compounds, 0.02% hits; AID 774;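 active means single-dose screening hits from any of four coupled enzyme assays that gave an IC50 when retested across doses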;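 further: the DPM-DC format reads NADH fluorescence rather than 340 nm absorbance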
# DPM-DC inhibit: blocks S. pneumoniae diphosphomevalonate decarboxylase. AID 556. 65,000 compounds, 0.49% hits. calls only at 10 µM. purified DPM-DC, PK/LDH coupled NADH fluorescence;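 active means the 320 compounds with the highest percent inhibition in the single-dose primary screen, excluding strongly autofluorescent ones, cut at about 32% in these data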;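 further: kinetic rate of NADH fluorescence loss reporting ADP formed by the decarboxylase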
# Spn PMK inh: blocks S. pneumoniae phosphomevalonate kinase. purified PMK, PK/LDH-coupled NADH absorbance 340 nm. inhibition, % at 10 µM. 65,000 compounds, 0.49% hits;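 active means top-ranked compounds by inhibition in the single 10 µM screen, taking a fixed number of the strongest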;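 further: 0% = full reaction with DMSO carrier and 100% = background rate without enzyme reaction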
# Autofluor 339: intrinsic fluorescence of library compounds, ex339/em460 – biochemical, MLSMR library, data from DPM-DC assay, artefact control, profiling panel. compound autofluorescence, ex339/em460 nm, NADH buffer; stronger effect = higher value; 1 = no-compound wells, NADH background. fluorescence fold increase at 10 µM. 65,000 compounds, 5.5% hits. AID 709;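 active means at 10 µM, mean starting fluorescence two-fold or more over control wells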;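 further: signal is the first read of a kinetic run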
# The depositor's hits bear a star; i = inactive; · = no result shown; + = active, no number; [ ] = dose if it differs, or a comment.
SMILES,MK inhibit,Abs 340nm,NADH coupling,DPM-DC inhibit,Spn PMK inh,Autofluor 339
CCOC(=O)Cc1c(C)nc2c(-c3ccc(Cl)cc3)c[nH]n2c1=O,5,1.1,7%,·,8,2.1*
CN1CCN(C(=O)c2cnn3c(C(F)(F)F)cc(-c4ccc5c(c4)OCO5)nc23)CC1,6,1.1,8%,i,14,1.1
COc1ccccc1CN(Cc1cc2cc(C)ccc2[nH]c1=O)Cc1nnnn1CC1CCCO1 (stereo not given),4,1,7%,i,8,1.2
Cc1cccc(NS(=O)(=O)c2ccc(Oc3ccccc3)cc2)n1,7,1,15%,i,8,2.9*
COc1ccc(-c2ccc(-c3noc(-c4cccs4)n3)c(OC)n2)cc1,6,1,2%,·,1,3*
COc1cccc(CNc2nc3nc(C)cc(C)n3n2)c1,6,1,7%,i,11,2.6*
CCn1c(CSc2nc(C)cc(C)n2)nnc1SCC(=O)N1CCCc2ccccc21,5,0.99,4%,i,8,1.1
O/N=C(\c1ccc(Cl)cc1)c1cc2ccccc2o1,7,1,2%,i,0,1.1
COc1ccc(NC(=O)C2CC(=O)OC2(C)C)cc1 (stereo not given),1,1,1%,·,0,2.2*
N#Cc1nc(-c2ccco2)oc1NCCN1CCOCC1,10,1,17%,i,13,3*
Cc1ccc2[nH]c(=S)cc(C)c2c1,7,0.98,7%,i,15,1.1
Cc1ccc(CNc2oc(-c3cccs3)nc2C#N)cc1,5,1.1,5%,·,5,3.6*
Cc1oc2cc(O)ccc2c(=O)c1N1C(=O)c2ccccc2C1=O,4,1.1,13%,+,0,1.8
O=C(O)CCCC(=O)Nc1ccccc1C(=O)N1CCCC1,6,1,9%,i,7,1
COC(=O)Cc1c(C)c2c(O)cc(C)cc2oc1=O,13,1.1,7%,·,0,2.1*
C/C(=N\O)c1ccc2c3ccccc3n(C)c2c1,11,1,10%,i,1,2.7*
C=CCn1c(-c2cccs2)nc2nc3ccccc3nc21,0,1,1%,·,13,1.4
CC(C)c1nc(NCC2CCCO2)c(C#N)c2c1COC(C)(C)C2 (stereo not given),2,0.99,3%,+[fluoresces],6,2.4*
Cc1cccn2c(=O)c3cc(C(=O)N4CCCc5ccccc54)n(C)c3nc12,2,1,2%,i,12,1.3
COC(=O)C1=CNC=C(C(=O)OC)C1c1cccc(OC)c1,6,1.1,8%,·,10,3.9*
CCOC(=O)c1cnn2c(C(F)F)cc(C3CC3)nc12,2,1.1,10%,i,7,1.8
NC(=O)CCc1c[nH]c2ccccc12,6,1,4%,i,5,1.2
CSc1c(C#N)c(N)c(C#N)c2c1COC(C)(C)C2,7,1,3%,·,11,2.1*
N#CCc1nnc2n1-c1ccccc1CCC2,2,1,1%,i,0,1.1
Cc1ccc(C2NC(=O)c3c(sc4c3CCN(C)C4)N2)s1 (stereo not given),13,1,16%,i,14,2.3*
SMILES,MK inhibit,Abs 340nm,NADH coupling,DPM-DC inhibit,Spn PMK inh,Autofluor 339
COc1ccccc1CN(Cc1cc2cc(C)cc(C)c2[nH]c1=O)Cc1nnnn1CC1CCCO1 (stereo not given),0,1,9%,i,26*,1.3
Nc1nnc(-c2cc3ccccc3oc2=O)s1,7,1,5%,·,6,3*
c1nc2sc3c(c2c2nnnn12)CCC3,8,1,10%,·,12,2.1*
CC1=CC(C)(C)Nc2ccccc21,6,1,6%,i,10,2.5*
COc1ccccc1NC(=O)C1=C(C)NC2=C(C(=O)CCC2)C1c1ccc2c(c1)OCO2 (stereo not given),0,1.1,13%,+,7,2.5*
COc1ccc(-c2nsc3c(N4CCN(C(=O)c5ccco5)CC4)ncnc23)cc1,9,1.1,18%,+,11,2.8*
COc1ccc(-n2nc3cc(C)c(NC(=O)CC(C)C)cc3n2)cc1,5,1.1,6%,·,7,2.1*
COc1ccc(C2N=C(c3ccccc3)C(C)(C)N2O)cc1OC (stereo not given),1,1,0%,i,0,1.1
COc1ccccc1N1CCN(CC(O)COc2ccc3c(C)cc(=O)oc3c2)CC1 (stereo not given),3,1.1,6%,i,0,1.8
CC(=O)OC1c2ccccc2C(=O)N1Cc1ccccc1Cl (stereo not given),4,0.98,1%,i,2,1
Cc1cccc(OCc2nc(C#N)c(NCCN(C)C)o2)c1,8,0.97,2%,i,9,1
COC(=O)c1[nH]c2cccc(OC)c2c1NC(=O)CN1CCC(C(N)=O)(N2CCCCC2)CC1,5,1,5%,·,4,3.7*
COc1cccc(CNC(=O)Cn2cccc2)c1,6,0.98,4%,i,7,1
COc1ccc(OC)c2[nH]c(=O)c(CCNC(=O)c3ccc(Br)o3)cc12,0,1,7%,i,21,1.2
Cc1c(C(=O)OCC2CCCO2)[nH]c2c1C(=O)CC(c1ccc(N(C)C)cc1)C2 (stereo not given),9,1,13%,i,11,1
CCOC(=O)c1cc2c(=O)n3ccccc3nc2n(CCCOC)c1=NC(C)=O,7,1,3%,·,0,2.4*
CCC(=O)Nc1cccc(NC(=O)CSc2nnnn2Cc2ccccc2)c1,7,1,16%,+,8,1.3
COc1cc(OC)c(C2CC(=O)N3CN(c4ccccc4)CSC3=C2C#N)cc1OC (stereo not given),64*,1.1,23%,i,5,1.1
Cc1ccc2c(CSc3nc4ccccc4c(=O)n3CCCO)cc(=O)oc2c1,0,1,4%,i,13,1
CC(=O)c1cc2c(cc1NC(=O)CCCC(=O)O)OCO2,5,1,4%,i,6,1.5
Cc1nn2c(c1-c1ccccc1)NC1=C(C(=O)CCC1)C2c1cccnc1 (stereo not given),0,1.1,6%,·,11,3.8*
O=c1c2ccccc2nnn1CSc1ccc2c(c1)OCCO2,2,1,10%,i,14,0.99
CC(C)N(CCCNC(=O)C1CCN(S(=O)(=O)N2CCOCC2)CC1)Cc1ccccc1,0,1,4%,i,13,1.1
COc1ccc2[nH]c(=O)c(CN(Cc3ccccc3)Cc3nnnn3CC3CCCO3)cc2c1 (stereo not given),12,1.1,13%,i,10,2.3*
CCn1cc(S(=O)(=O)CC(=O)Nc2ccc(OC)cc2)c2ccccc21,4,0.98,1%,i,0,0.99
